About 79,000 compounds went through this panel and 15% of them were active in at least one assay; those are over-represented in the sample as a whole. No stated cut-off is given here; in the data, active means growth inhibition above about 70%; inactive means the rest.
Assays:
[1] = NCI Yeast Anticancer Drug Screen. Data for the rad50 strain (AID 155);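 further: 0% = growth of vehicle-only cultures of the same strain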; conditions: S. cerevisiae rad50 strain growth inhibition; at 50.0 µM; active compounds read high
Outline: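 Yeast carrying a defined DNA repair defect were exposed to test compounds, and growth was compared with vehicle-treated controls to give percent inhibition.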

[2] = NCI Yeast Anticancer Drug Screen. Data for the mec2-1 strain (AID 157); conditions: S. cerevisiae mec2-1 strain, at 50.0 µM, active compounds read high
Outline: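 Compounds were applied to mec2-1 yeast cells. Their growth was then compared with that of vehicle-treated cultures to give growth inhibition.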

[3] = NCI Yeast Anticancer Drug Screen. Data for the sgs1 mgt1 strain (AID 161);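 further: 0% = growth of cultures given vehicle only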; conditions: S. cerevisiae sgs1 mgt1 strain, at 50.0 µM, active compounds read high
Outline: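 Percent growth inhibition was derived by comparing compound-exposed mutant yeast with vehicle-exposed cultures. The strain carries alterations in DNA damage repair.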

[4] = NCI Yeast Anticancer Drug Screen. Data for the cln2 rad14 strain (AID 165);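 further: 0% = growth equal to vehicle treated cultures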; conditions: S. cerevisiae cln2 rad14 strain, at 50.0 µM, active compounds read high
Outline: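 Strain: cln2 rad14 yeast, altered in cell cycle control and DNA damage repair. Read-out: growth inhibition vs vehicle.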

[5] = NCI Yeast Anticancer Drug Screen. Data for the bub3 strain (AID 167); conditions: S. cerevisiae bub3 mutant strain, at 50.0 µM, active compounds read high
Outline: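 Compounds were applied to a genetically altered yeast strain carrying a cell-cycle control defect. Growth inhibition was scored against vehicle-treated controls.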

[6] = NCI Yeast Anticancer Drug Screen. Data for the mlh1 rad18 strain (AID 175); conditions: S. cerevisiae mlh1 rad18 strain growth inhibition; at 50.0 µM; active compounds read high
Outline: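 A repair-deficient yeast strain is exposed to test compound, and growth is scored relative to vehicle-treated controls.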

Measured: growth inhibition

C[n+]1cc(N)cc2ccccc21
inactive: [1] 1.65% | [2] -4.9% | [3] -6.75% | [4] 3.3% | [5] 9.8% | [6] -16.4%

CC(=O)NCCc1ccc(OCc2ccccc2)cc1
inactive: [1] -7.15% | [2] 2.25% | [3] 3.7% | [4] -51.5% | [5] -19.4% | [6] -1.45%

COc1cccc(CCC(=O)O)c1
inactive: [1] -11.7% | [2] -9.75% | [3] -21.6% | [4] 31% | [5] -1.45% | [6] 2.7%

O=C(Cn1ccnc1[N+](=O)[O-])c1ccc(F)cc1
inactive: [1] 62.8% | [2] -13.9% | [3] 33.9% | [4] 4.6% | [5] -9.9% | [6] 13.3%

O=c1[nH]nc(-c2ccccc2)n1-n1cccc1
inactive: [1] -9.25% | [2] -26.1% | [3] -5.95% | [4] -3.6% | [5] -12.3% | [6] -6.25%

Nc1ncnc(N)c1NC(=O)c1ccccc1
inactive: [1] -16.4% | [2] -19.6% | [3] -24.4% | [4] -21.4% | [5] 3.25% | [6] 14.6%

CN(C)CC1CCCC/C1=N/O (stereo unspecified)
inactive: [1] 0.5% | [2] -6.75% | [3] -9.4% | [4] -17.5% | [5] 2.55% | [6] -5.15%

CC(=S)N=Cc1c(N)[nH]n(-c2ccccc2)c1=O
inactive: [1] -40.5% | [2] -12.8% | [3] -24.6% | [4] -0.3% | [5] -20.1% | [6] -24.5%

CCCC1(C)OCC(C)([N+](=O)[O-])CO1 (stereo unspecified)
inactive: [1] -26% | [2] -11.2% | [3] -3.25% | [4] -22.4% | [5] -24% | [6] 10.8%

c1ccc(-c2c3ccccc3cc3c2ccc2ccccc23)cc1
inactive: [1] -13.4% | [2] -12.2% | [3] -3.95% | [4] 9.25% | [5] 19.5% | [6] 0.55%

CCOc1nc(C(=O)O)cc2ccsc12
inactive: [1] 1.15% | [2] -6.2% | [3] 5.5% | [4] -48.1% | [5] -43.4% | [6] 0%

O=S(=O)(Nc1nccs1)c1ccc(NCc2c3ccccc3nc3ccccc23)cc1
inactive: [1] 62.2% | [2] 54.7% | [3] 42.3% | [4] 30% | [5] 17.7% | [6] 49.5%

CCC(O)C(O)(c1ccccc1)c1ccccc1 (stereo unspecified)
inactive: [1] 4.05% | [2] 8% | [3] -8.8% | [4] -2.75% | [5] -1.2% | [6] -6.7%

CCc1sc(N)nc1-c1ccccc1
inactive: [1] -3.15% | [2] -23.9% | [3] 7.05% | [4] -1.65% | [5] 4% | [6] -8.75%

C=CCc1cc(OC)c(O)c(C(=O)OCC)c1
inactive: [1] -2.35% | [2] -12.8% | [3] -3.25% | [4] 1.3% | [5] 7.65% | [6] -2.15%

O=C(O)CNc1ccc([N+](=O)[O-])cc1C(=O)O
inactive: [1] -1.25% | [2] -1% | [3] 2.75% | [4] 7.4% | [5] -6.7% | [6] -5.95%

CCOC(=O)C(NC(=O)c1cccc(Cl)c1)(N1CCN(c2cc3c(cc2F)c(=O)c(C(=O)O)cn3CC)CC1)C(F)(F)F (stereo unspecified)
inactive: [1] -7.7% | [2] -39.5% | [3] -18.3% | [4] 4.45% | [5] -16.8% | [6] -23.6%

CCCCCCCCC(Br)C(Br)CCCCCCCC(=O)N(CCCC)CCCC (stereo unspecified)
inactive: [1] 36.9% | [2] 10.6% | [3] 2.05% | [4] -5.45% | [5] 13.8% | [6] 8.3%

N#Cc1nnc2cc(-c3ccccc3)nn2c1-c1cccs1
inactive: [1] 0.6% | [2] -8.6% | [3] 15.8% | [4] 21.1% | [5] 4.1% | [6] 6.35%

C/C(CC(O)(C(F)(F)F)C(F)(F)F)=N\O
inactive: [1] -29.8% | [2] -51.2% | [3] -20.4% | [4] -15.9% | [5] -19.5% | [6] -5.65%

Nc1c(S(=O)(=O)O)ccc2c1C(=O)c1ccccc1C2=O
inactive: [1] 27.9% | [2] 24.2% | [3] 34% | [4] 6.5% | [5] 49.1% | [6] 16.4%

Nc1ccc(/C(=N\O)c2ccccc2)cc1
inactive: [1] 19.6% | [2] 13.9% | [3] 23.9% | [4] 0.8% | [5] -2.6% | [6] 10.1%

CN1CCC/C1=C/C(=O)c1ccccc1[N+](=O)[O-]
inactive: [1] 2.9% | [2] -0.1% | [3] -0.65% | [4] -28.3% | [5] 9.6% | [6] -11.7%

CCOC(=O)C(C)(C)OC(C)=O
inactive: [1] 39.2% | [2] 21.4% | [3] 19.6% | [4] 13.8% | [5] 4.2% | [6] 2.15%

CN(C)c1nc(Cl)nc2c1ncn2-c1ccccc1
inactive: [1] 9.85% | [2] -23.2% | [3] 3.1% | [4] -10.7% | [5] -31.4% | [6] -5.1%

Cc1ccc(S(=O)(=O)Nc2ccccc2C(=O)c2ccc(C)c(C)c2)cc1
inactive: [1] 4.1% | [2] -7.15% | [3] -9.9% | [4] -41% | [5] -40.9% | [6] 23.9%

O=C1c2c(O)cccc2C(C(=O)CCCCC(=O)C2c3cccc(O)c3C(=O)c3c(O)cccc32)c2cccc(O)c21
inactive: [1] 1.75% | [2] 15.2% | [3] 27.3% | [4] 17.1% | [5] 17.2% | [6] 1.05%

O=C(NO)c1c(F)c(F)c(C(=O)NO)c(F)c1F
inactive: [1] -2.5% | [2] 7.05% | [3] 4% | [4] 11% | [5] 9.65% | [6] 2.1%

O=C1C=C(Cl)C(=O)O1
inactive: [1] 8.85% | [2] 10.2% | [3] -8.8% | [4] -9.1% | [5] -8% | [6] 15.6%

Cc1ccc(N=C=S)cc1Cl
inactive: [1] 6.75% | [2] 9.65% | [3] 32.4% | [4] 6.55% | [5] 15.8% | [6] 27.9%

Cc1c(Cl)ccc([N+](=O)[O-])c1Cl
inactive: [1] 10.7% | [2] -6.85% | [3] -3.35% | [4] 18.3% | [5] 14.8% | [6] 29.4%

CCOP(=O)(OCC)C(C)(CC)NC1=NC(C(F)(F)F)(C(F)(F)F)NC(=O)N1 (stereo unspecified)
inactive: [1] -2.2% | [2] -10.2% | [3] -3.3% | [4] 1% | [5] -0.5% | [6] -0.15%

CC(C)=CC1C(C(=O)Oc2c(Cl)c(Cl)c(Cl)c(Cl)c2Cl)C1(C)C (stereo unspecified)
inactive: [1] 12.5% | [2] 6.5% | [3] 40.9% | [4] 12.2% | [5] -4.15% | [6] 31.2%

CCCC(=O)Oc1cc(C)ccc1C(C)(C)C
inactive: [1] -17.9% | [2] -22.6% | [3] -12.3% | [4] -33.6% | [5] -35.6% | [6] -42%

CCCCNC(N)=O
inactive: [1] -21.1% | [2] -36.1% | [3] -21.9% | [4] -37.9% | [5] -2.2% | [6] -9.25%

COC(=O)C1=C(C(=O)OC)P2(C)(C)OC(c3ccccc3)CN2C1(c1ccccc1)c1ccccc1 (stereo unspecified)
inactive: [1] 18% | [2] 9.15% | [3] -2.4% | [4] -80% | [5] 0.3% | [6] 40.9%

Cc1cccc(C)c1NC(=O)C(Cl)(Cl)Sc1ccc(Cl)cc1Cl
inactive: [1] 0.3% | [2] -34.9% | [3] 5.9% | [4] 8.65% | [5] -5.2% | [6] -2.6%

CCOC(=O)c1nc2cc(C(F)(F)F)ccc2nc1Nc1ccc(OC)c(OC)c1
inactive: [1] -18.1% | [2] -6.15% | [3] -16.9% | [4] -12.4% | [5] -12.8% | [6] -14%

COc1ccc(C(CCl)(CCl)c2ccc(OC)c(C)c2)cc1C
inactive: [1] -23.3% | [2] -74.1% | [3] -30.2% | [4] -4.05% | [5] 5.3% | [6] -20.4%

CC1(C)C2C/C(=N/O)C(=O)C1C2 (stereo unspecified)
inactive: [1] -4.5% | [2] 4.05% | [3] 8.8% | [4] 14.6% | [5] -16.9% | [6] -20.2%

COc1cc2ccc3c4cc(OC)c(OCc5ccccc5)cc4cnc3c2cc1OC
inactive: [1] 40.5% | [2] 0.45% | [3] 4.9% | [4] 18.9% | [5] 27.4% | [6] 23%
